Results taken from PubChem BioAssay AID526 (National Center for Advancing Translational Sciences (NCATS), 2006).
The campaign covered roughly 67,000 compounds. Fewer than 10 were called active. Calls come from the whole dose curve; as a rule, active = well fitted activation curve with a large enough effect (not every such curve was filed as active); inconclusive = small, poorly fitted or top-dose-only effect, or another doubt; inactive = no such curve, though single readings can be large or run the other way. Not all results are given here.

assay: Ubiquitin-GFP Assay; conditions: Ubiquitin-GFP reporter cells, proteasome inhibition, GFP fluorescence, untreated = 0%, 10 µM MG-132 = 100%; series mostly up to 45.9 µM
From the text: NIH Chemical Genomics Center [NCGC]
NIH Molecular Libraries Screening Centers Network [MLSCN]
The ubiquitin-proteasome pathway is present within all eukaryotic cells and plays roles in normal cellular functions and disease-related dysfunction. Proteins are tagged with a poly-ubiquitin chain that targets them for the proteasome, a multimeric protease, that degrades the protein into peptides and free ubiquitin. The proteasome has a key role in regulating cell cycle and growth and is known to control the levels of cyclins and CDK inhibitors as well as tumor suppressor proteins. Additionally, the activation of NF- B is controlled by ubiquitin-labeling and degradation of the inhibitory protein I B . […] With this in mind, proteasome inhibitors such as MG-132 and PS-341 have been used to inhibit tumor cell growth.
A cellular assay for ubiquitin-proteasome function was used to find chemical probes of this pathway. The assay used an ubiquitin-GFP construct expressed in U2OS cells (BioImage). Under basal conditions little GFP can be detected as it is degraded by the proteasome. However, treatment of the cells with a proteasome inhibitor such as MG-132 results in a rise in GFP levels that can be detected in as little as four hours. We used the Acumen-Explorer laser plate cytometer having a 488 nm laser as an excitation light source to detect the GFP. Compounds were screened in 1536-well plates using qHTS with a concentration-titration series range that varied from 46 uM to 2.9 nM.
NCGC Assay Protocol Summary:
Cells (U20S ps 2042) expressing ubiquitin (G76V-GFP) were maintained in DMEM with Glutamax-1 and high glucose, 10% FBS, 1% (v/v) penicillin-streptomycin, 0.5 mg/mL Geneticin (G418). The cells were seeded in 1536-well plates using a solenoid-based dispenser at 700 cells/5ul in DMEM medium with Glutamax-1 and high glucose containing 0.5% FBS, w/o phenol red, 25 mM HEPES. The plates were incubated at 37 °C/5% CO2 overnight. Then 23 nl of MG-132 in DMSO was added to the control wells at a final concentration of 10 uM. Next, 23 nL of library compounds in DMSO were added to the sample wells. The plates were incubated for 4 hrs at 37 °C/5% CO2. Following this incubation the plates were read on the Acumen using a cell object definition of 15 to 100 um in width and depth and a window of Total Intensity of between 77,200 and 2,720,000 FLU to enumerate GFP-expressing cells.
The %Activity was determined from the basal and MG-132 treated control wells. %Activity was determined by normalizing to the difference in signal between basal cells (0% Activity) and cells incubated with 10 uM of the proteasome inhibitor MG-132 (100% Activity). Concentration-response curves were fitted to the signals arising from the GFP fluorescence.
Assay Protocol Summary Table
Sequence Parameter Value Description
2. Time O/N 37C incubation
4. Compound 23 nL Libraries (46 uM to 2.9 nM)
5. Time 4 hr 37C incubation
6. Detector Acumen Total Intensity, GFP fluorescence (488 ex/515 em)
Keywords: NIH Roadmap, MLSCN, MLI, MLSMR, BioImage, proteasome, ubiquitin-GFP, qHTS, NCGC

Structure (SMILES)	activation (GFP accumulation)
Cc1cc(C(=O)O)c(S(C)(=O)=O)s1	inactive
CCn1nnc(NC(=O)c2cc(Cl)c(OC)c(Cl)c2)n1	inactive
CCC(c1nnnn1C1CCCC1)N(Cc1cccs1)Cc1cc2cccc(C)c2[nH]c1=O (stereo unspecified)	inactive
Cc1ccccc1CSc1nnc(-c2ccccn2)n1N	inactive
Cn1c(=O)c(CCc2ccccc2)nc2cnc(Nc3ccccc3)nc21	inactive
COc1ccccc1CN1CC2(CCN(S(=O)(=O)c3ccccc3)CC2)C1	inactive
CC(C)(O/N=C(\C(=O)N[C@@H]1C(=O)N2C(C(=O)[O-])=C(C[n+]3ccccc3)CS[C@@H]12)c1csc(N)n1)C(=O)O	inactive
CCc1cc(Br)ccc1NC(=O)C1CCCO1 (stereo unspecified)	inactive
O=C(O)c1c(Br)c(Br)c(Br)c(Br)c1C1c2ccc(O)cc2Oc2cc(O)ccc21	5.65% [at 9.17 µM] (inactive)
CS(=O)(=O)N1CCC2(CC1)CN(c1ccncc1)C2	inactive
NCC(=O)[C@@H](O)[C@H](O)[C@H](O)CO	1.45% [at 9.17 µM] (inactive)
O=C(c1ccco1)N1CCC[C@@]2(CCN(c3ccccc3)C2)C1	inactive
Cc1ccc(-c2cc(C(F)(F)F)n3nc(C(=O)N4CCCC4)cc3n2)cc1	6.67% [at 9.17 µM] (inactive)
CC(C)CSC[C@@H]1O[C@H](n2cnc3c(N)nccc32)[C@H](O)[C@@H]1O	-1.11% [at 9.17 µM] (inactive)
O=C(Nc1nc2ccc(S(=O)(=O)N3CCCC3)cc2s1)C1CCCO1 (stereo unspecified)	inactive
O=C(Cn1ccc(=O)[nH]c1=O)Nc1ccc(C(=O)O)c(O)c1	-3.58% [at 9.17 µM] (inactive)
CNc1cc(-c2c(C)noc2C)ncn1	inactive
CCOC(=O)c1cc(C)sc1NC(=O)C1CCC1	inactive
CC(Sc1sc(=S)sc1SC(C)C(=O)O)C(=O)O (stereo unspecified)	inactive
CCCOc1ccc(-c2nc(N)n[nH]2)cc1	inactive
CC(C)NS(=O)(=O)c1ccc(CCC(=O)N2CCOCC2)cc1	inactive
CCOC(=O)c1sc(/N=C/Nc2nc(C)c(C(=O)OCC)s2)nc1C	inactive

Structure (SMILES)	activation (GFP accumulation)
CCCCCCCCCCCC(=O)O[C@H](CC(=O)O)C[N+](C)(C)C	inactive
CC(=O)O[C@]1(C(C)=O)CC[C@@H]2[C@@H]3C=C(C)C4=CC(=O)CC[C@@]4(C)[C@H]3CC[C@]21C	inactive
CCCSC1=C(C#N)C(c2ccccc2C)C(C(=O)OC)C(=O)N1 (stereo unspecified)	inactive
Nc1ccc2[nH]cc(CCC(=O)O)c2c1	-1.62% [at 9.17 µM] (inactive)
Cn1c(NC(=O)c2ccc3c(c2)OCO3)cc(=O)n(C)c1=O	inactive
N#CCCn1c(=O)c(-c2cc(F)cc(F)c2)nc2cnc(Oc3ccccc3)nc21	inactive
CCCCNc1nc(C)nc2c1nc(-c1ccccc1)n2CCCCN(CC)CC	inactive
Cc1ccc(N2CCN(S(=O)(=O)c3ccc(F)cc3)CC2)c(C)c1	inactive
CN(Cc1ccco1)c1cc(-c2ccccc2C(F)(F)F)ncn1	inactive
COCCn1c(=O)c(CCc2ccccc2)nc2cnc(N3CCNCC3)nc21	inactive
CCCCN(CCCC)C(=O)CCS(=O)(=O)c1ccc2c(c1)n(C)c(=O)c(=O)n2C	inactive
COc1cccc(-c2cc(NCCc3c[nH]c4ccc(OC)cc34)ncn2)c1	inactive
Cc1ccccc1N1CCN(S(=O)(=O)C[C@@]23CC[C@H](C[C@H]2NC(=O)[C@@H](N)CCS(C)(=O)=O)C3(C)C)CC1	inactive
O=C(C1CCN(S(=O)(=O)c2cnc[nH]2)CC1)N1CCN(Cc2ccc3c(c2)OCO3)CC1	inactive
Nc1cc(OC(=O)c2ccccc2Br)nn1S(=O)(=O)c1ccccc1	inactive
CN1[C@@H]2CC[C@H]1CC(NC(=O)c1nn(C)c3ccccc13)C2 (stereo partly specified)	inactive
O=C(/C=N/O)Nc1ccccc1	inactive
CCOc1ccccc1-n1c(SCC(=O)N2CCCC2)nnc1-c1ccoc1C	inactive
CN1CCN(c2ncncc2-c2ccc(C(=O)N(C)C)cc2)CC1	inactive
O=C(c1cc(C(F)(F)F)cc(C(F)(F)F)c1)N1CCC2(CCCN(c3ccccn3)C2)CC1	inactive
COC(=O)Nc1nc2ccc(Sc3ccccc3)cc2[nH]1	inactive
CCOC(=O)C1CCN(C(=O)COc2cc(C)c(Br)c(C)c2)CC1	inactive

Structure (SMILES)	activation (GFP accumulation)
COCCn1c(=O)c(C)nc2cnc(N(C)C)nc21	inactive
Cc1ccc(S(=O)(=O)c2nc(NCCCn3ccnc3)sc2Cl)cc1	inactive
COc1ccccc1-c1cc(NCc2cccs2)ncn1	inactive
Cc1c(NC(=O)c2cccnc2)c(=O)n(-c2ccccc2)n1C	inactive
COc1cccc(N2C(=O)CC(N3CCN(S(=O)(=O)c4ccccc4)CC3)C2=O)c1 (stereo unspecified)	inactive
Cc1cc(C(F)(F)F)nn1CC(=O)N1CCCC1	inactive
CC(=O)N1CCC2(CCCN(Cc3ccc(C#N)cc3)C2)CC1	inactive
CC(NC(=O)c1cc(-c2ccccc2)on1)c1ccccc1 (stereo unspecified)	inactive
N#CCCn1cnc2ccccc21	inactive
O=C(CCN1C(=O)c2ccccc2C1=O)Nc1ccncc1	inactive
Clc1ccccc1-c1cc(NCCN2CCOCC2)ncn1	inactive
CCCS(=O)(=O)N1CCCC(C(=O)NCc2ccco2)C1 (stereo unspecified)	inactive
COc1ccc(-c2noc(CN(C)S(=O)(=O)c3ccc(C)cc3)n2)cc1	inactive
Cc1nc2cnc(Nc3ccccc3)nc2n(C[C@H]2CCCO2)c1=O	inactive
COc1ccccc1CNc1cc(-c2ccccc2CN(C)C)ncn1	inactive
CCn1c(=N)c(C(=O)NCCCOC)cc2c(=O)n3cccc(C)c3nc21	inactive
Oc1ccc(Cn2cc[nH]c2=S)cc1	inactive
O=C(Nc1cccc(F)c1)N1CCC2(CC1)CCN(S(=O)(=O)c1ccccc1)CC2	inactive
CCOc1ccc(N=NS(=O)(=O)O)cc1	-2.9% [at 9.17 µM] (inactive)
NC(=S)c1ccc(C(N)=S)o1	inactive
COc1ccc(CN2CC(C(=O)NCCN3CCN(c4ccccc4F)CC3)CC2=O)cc1 (stereo unspecified)	inactive
COC(=O)c1ccc2c(c1)S(=O)(=O)NC(=NCCCN1CCOCC1)S2	inactive

Structure (SMILES)	activation (GFP accumulation)
CN(C(=O)CN(CCO)CC(=O)N(C)C(C)(C)Cc1ccccc1)C(C)(C)Cc1ccccc1	inactive
O=C(O)C1=CCCN(CCON=C(c2ccccc2)c2ccccc2)C1	inactive
CCS(=O)(=O)N1CCCC(C(=O)NCCCN(C)Cc2ccccc2)C1 (stereo unspecified)	inactive
COC(=O)C1(S(=O)(=O)C2(C(=O)OC)CCCC2)CCCC1	inactive
CC(C)[C@H](CO)Nc1nc(Nc2cc(N)cc(Cl)c2)c2ncn(C(C)C)c2n1	inactive
O=c1cc(-c2ccc(O)c(O)c2)oc2cccc(O)c12	inactive
CC(C)NC[C@H](O)c1ccc2ccccc2c1	inactive
CCOC(=O)c1sc(NC(=O)CSc2nnc(-c3ccco3)o2)c(C(=O)OCC)c1C	inactive
CN1CCN(Cc2nc3c(c(=O)n(C)c(=O)n3C)n2Cc2cccc3ccccc23)CC1	inactive
O=C(O)[C@@H](S)[C@H](S)C(=O)O	4.35% [at 9.17 µM] (inactive)
COC(=O)c1ccc(NC(=O)C(C)N2C(=O)c3ccccc3C2=O)cc1 (stereo unspecified)	inactive
CC(=O)N1CCC2(CC1)CCN(c1ccncc1)CC2	inactive
COCCn1c(=O)c(-c2ccc(OC)cc2)nc2cnc(Oc3cccc(Cl)c3)nc21	inactive
Cc1cccc(OCc2nnc(SCn3nnc4ccccc4c3=O)o2)c1	inactive
Fc1cccc(/C=N\N=C/c2cccc(F)c2)c1	inactive
COc1ccc(CNc2ncnc3ccc(-c4cccnc4)cc23)c(OC)c1	inactive
CC(C)(C)Nc1c(N)c(=O)oc2ccccc12	-4.55% [at 9.17 µM] (inactive)
COc1ccccc1N1CCN(C[C@@H]2CN3C(=O)N(C)c4ccccc4C3=N2)CC1	inactive
CC[C@]1(C)CC(=O)NC1=O	inactive
Cc1cc(=O)[nH]c(SCc2cc(Cl)ccc2OC(F)F)n1	inactive
COc1ccc(NC(C)=O)cc1NC(=O)CN1CCN(C2c3ccccc3-c3ccccc32)CC1	inactive
COCC(=O)Nc1nnc(COc2ccccc2)s1	inactive

Structure (SMILES)	activation (GFP accumulation)
O=C(O)Cc1ccc(-c2ccccc2)cc1	inactive
CCCS(=O)(=O)N1CCN(C(=O)c2cccs2)CC1	inactive
CC1=C(C(=O)OC2CCCCC2)C(c2cccnc2)n2ncnc2N1 (stereo unspecified)	inactive
C1=C(N2CCOCC2)/C(=C/c2nc3ccccc3[nH]2)CC1	-10.8% [at 9.17 µM] (inactive)
O=C(CSc1nnc(-c2cccnc2)n1Cc1ccco1)c1ccc(Cl)cc1	inactive
CC(C)(CSc1nncn1/N=C/c1ccco1)NS(=O)(=O)c1ccc(Cl)cc1	inactive
CCC(c1nnnn1Cc1ccco1)N(CCc1ccccc1)Cc1cc2cccc(C)c2[nH]c1=O (stereo unspecified)	inactive
CC(C(=O)O)N1C(=O)c2cccc3cccc1c23 (stereo unspecified)	inactive
CC[N+](C)(CC)CCC[n+]1c(-c2ccccc2)c2cc(N)ccc2c2ccc(N)cc21	inactive
CC1(C)S[C@@H]2[C@@H](NC(=O)[C@@H](N)c3ccccc3)C(=O)N2[C@H]1C(=O)O	inactive
Cc1ccc(CNC(=O)C2CC(=O)N(C3CCCCCCC3)C2)cc1 (stereo unspecified)	inactive
COc1ccccc1-n1nnnc1S(=O)(=O)Cc1ccc(Cl)cc1	inactive
Cc1nc(N2CCN(c3ncccn3)CC2)c2oc3ccccc3c2n1	inactive
CSc1ccc(S(=O)(=O)Nc2cccc(F)c2)cc1	inactive
O=C(NCc1cccs1)C1CCN(S(=O)(=O)c2ccc3c(c2)OCCO3)CC1	inactive
O=S(=O)(O)c1ccc(O)c2ncccc12.O=S(=O)(O)c1ccc(O)c2ncccc12.[Zn]	2.9% [at 9.17 µM] (inactive)
CN(C)c1ccc(CNC23CN4CN(CN(C4)C2)C3)cc1	inactive
CCCn1c(C(O)c2cc(OC)ccc2OC)nc2ccccc21 (stereo unspecified)	inactive
